The values that follow come from PubChem BioAssay (EPA / NIEHS).

What is called AC50 is the concentration at which the activity in the assay is half-maximal.

Holding throughout (settings): mRNA level, 48 h; actives raise or lower the signal
Read-out in one assay: CYP2E1 (gene 1571)
Briefly: LTEA_HepaRG_CYP2E1: Life Technologies and Expression Analysis (LTEA) Assay for CYP2E1 using HepaRG (AID 2283485). An outline of the steps:
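Readout is qRT-PCR of CYP2E1 mRNA, normalized to three housekeeping genes and fitted bidirectionally against 0.5% DMSO. HepaRG cells were dosed 48 h at eight concentrations, highest 100 uM with half-log dilutions.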

Read-out in the next assay: CYP4A11 (gene 1579)
Briefly: LTEA_HepaRG_CYP4A11: Life Technologies and Expression Analysis (LTEA) Assay for CYP4A11 using HepaRG (AID 2283486). Summed up: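 Human hepatic HepaRG cultures receive duplicate 48 h exposures across a concentration-response series topping at 100 uM. Expression changes in CYP4A11 are measured by qRT-PCR relative to DMSO controls.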

Read-out in assay [1]: Cytochrome P450 3A4 (Homo sapiens) (UniProt P08684)
The assay is described as follows: LTEA_HepaRG_CYP3A4: Life Technologies and Expression Analysis (LTEA) Assay for CYP3A4 using HepaRG (AID 2283487). Summed up: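 HepaRG, 48 h exposure, 8-pt CRC from 100 uM (half-log), 0.5% DMSO, duplicates; serum-free induction medium. Readout: CYP3A4 mRNA, qRT-PCR, ACTB/GAPDH/POLR2A normalization. Bidirectional fit vs DMSO.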

Read-out in assay [2]: DNA damage-inducible transcript 3 (DDIT3), DDIT3 (gene 1649)
The assay is described as follows: LTEA_HepaRG_DDIT3: Life Technologies and Expression Analysis (LTEA) Assay for DNA damage-inducible transcript 3 (DDIT3) using HepaRG (AID 2283488). Summed up:
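Cells are human HepaRG liver cells treated for 48 h with eight half-log concentrations up to 100 uM in 0.5% DMSO. Transcript levels come from qRT-PCR normalized to three housekeeping genes, with activity fitted in both directions relative to vehicle.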

Read-out in assay [3]: Pro-epidermal growth factor (Homo sapiens) (UniProt P01133)
The assay is described as follows: LTEA_HepaRG_EGF: Life Technologies and Expression Analysis (LTEA) Assay for Epidermal growth factor (EGF) using HepaRG (AID 2283489). An outline of the steps:
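Concentration-response mRNA assay: HepaRG cells dosed 48 h (max 100 uM, 0.5% DMSO), EGF measured by qRT-PCR and normalized to ACTB/GAPDH/POLR2A.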

Read-out in assay [4]: Early growth response protein 1 (EGR1) transcription factor, EGR1 (gene 1958)
Briefly: LTEA_HepaRG_EGR1: Life Technologies and Expression Analysis (LTEA) Assay for Early growth response protein 1 (EGR1) transcription factor using HepaRG (AID 2283490). Summed up:
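EGR1 expression change in human HepaRG after 48 h chemical exposure, assessed by housekeeping-normalized qRT-PCR; concentration-response up to 100 uM, fitted in both directions against DMSO controls.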

Read-out in assay [5]: Ezrin (EZR), EZR (gene 7430)
The assay is described as follows: LTEA_HepaRG_EZR: Life Technologies and Expression Analysis (LTEA) Assay for Ezrin (EZR) using HepaRG (AID 2283491). An outline of the steps:
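Read-out is EZR transcript level by qRT-PCR, normalized to three housekeeping genes and fitted bidirectionally against the DMSO control. Human HepaRG cells received test chemicals for 48 h at eight half-log concentrations up to 100 uM in 0.5% DMSO.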

Read-out in another assay: CYP3A5 (gene 1577)
The assay is described as follows: LTEA_HepaRG_CYP3A5: Life Technologies and Expression Analysis (LTEA) Assay for CYP3A5 using HepaRG (AID 2283493). Summed up:
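Human HepaRG hepatic cells receive 48 h chemical treatment at eight concentrations (half-log steps from 100 uM) in 0.5% DMSO. Expression of CYP3A5 is quantified by Fluidigm qRT-PCR and normalized to three reference genes.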

Read-out in assay [6]: Fatty Acid-Binding Protein 1 (FABP1), FABP1 (gene 2168)
Briefly: LTEA_HepaRG_FABP1: Life Technologies and Expression Analysis (LTEA) Assay for Fatty Acid-Binding Protein 1 (FABP1) using HepaRG (AID 2283494). An outline of the steps:
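Values reflect bidirectional concentration-response fitting of FABP1 mRNA change against 0.5% DMSO controls. Human HepaRG cultures received eight half-log doses (top 100 uM) for 48 h; expression quantified by TaqMan qRT-PCR with housekeeping-gene normalization.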

Read-out in assay [7]: Cytochrome P450 4A22 (Homo sapiens) (UniProt Q5TCH4)
Briefly: LTEA_HepaRG_CYP4A22: Life Technologies and Expression Analysis (LTEA) Assay for Cytochrome P450 4A22 (CYP4A22) using HepaRG (AID 2283495). An outline of the steps: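 Concentration-response (8 points, max 100 uM, 0.5% DMSO) in human HepaRG liver cells after 48 h exposure. CYP4A22 mRNA by TaqMan qRT-PCR with housekeeping-gene normalization.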

Read-out in assay [8]: Cytochrome P450 7A1 (Homo sapiens) (UniProt P22680)
The assay is described as follows: LTEA_HepaRG_CYP7A1: Life Technologies and Expression Analysis (LTEA) Assay for Cytochrome P450 7A1 (CYP7A1) using HepaRG (AID 2283496). An outline of the steps:
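HepaRG, 48 h exposure, 8-pt half-log series from 100 uM, 0.5% DMSO vehicle, duplicates. Readout: TaqMan qRT-PCR mRNA vs three housekeeping genes; bidirectional curve fit against DMSO baseline.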

Read-out in assay [9]: Glutathione S-Transferase (GSTA2), GSTA2 (gene 2939)
Briefly: LTEA_HepaRG_GSTA2: Life Technologies and Expression Analysis (LTEA) Assay for Glutathione S-Transferase (GSTA2) using HepaRG (AID 2283497). An outline of the steps:
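Oxidative-stress marker GSTA2 is quantified by TaqMan qRT-PCR in HepaRG cultures treated 48 h across an eight-point range to 100 uM. Expression is normalized to endogenous controls and compared with 0.5% DMSO vehicle.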

Read-out in assay [10]: Glutamate-cysteine ligase catalytic (GCLC), GCLC (gene 2729)
Briefly: LTEA_HepaRG_GCLC: Life Technologies and Expression Analysis (LTEA) Assay for Glutamate-cysteine ligase catalytic (GCLC) using HepaRG (AID 2283498). Summed up: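 Oxidative-stress marker GCLC is measured as mRNA change in human HepaRG liver cells after 48 h chemical treatment in 0.5% DMSO, eight concentrations from 100 uM. Activity is fitted bidirectionally against vehicle.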

Read-out in assay [11]: growth arrest and DNA damage 45 (GADD45G), GADD45G (gene 10912)
The assay is described as follows: LTEA_HepaRG_GADD45G: Life Technologies and Expression Analysis (LTEA) Assay for growth arrest and DNA damage 45 (GADD45G) using HepaRG (AID 2283499). An outline of the steps:
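Concentration-response in HepaRG: 48 h dosing, 0.5% DMSO, highest level 100 uM. GADD45G expression by qRT-PCR, normalised to endogenous controls; bidirectional fit to DMSO.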

Read-out in assay [12]: Glutamate-cysteine ligase regulatory (GCLM), GCLM (gene 2730)
The assay is described as follows: LTEA_HepaRG_GCLM: Life Technologies and Expression Analysis (LTEA) Assay for Glutamate-cysteine ligase regulatory (GCLM) using HepaRG (AID 2283500). An outline of the steps:
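Endpoint is GCLM transcript level by qRT-PCR, normalized to three housekeeping genes, after 48 h chemical exposure of human HepaRG cells (0.5% DMSO vehicle, top 100 uM, half-log dilutions). Fitting was bidirectional relative to DMSO.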

Read-out in assay [13]: Glutathione S-transferase M3 (GSTM3), GSTM3 (gene 2947)
The assay is described as follows: LTEA_HepaRG_GSTM3: Life Technologies and Expression Analysis (LTEA) Assay for Glutathione S-transferase M3 (GSTM3) using HepaRG (AID 2283501). Summed up: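 Expression of GSTM3 is determined by qRT-PCR in human liver HepaRG cells treated 48 h with an 8-point half-log range from 100 uM in 0.5% DMSO.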

Read-out in assay [14]: Hypoxia-inducible factor 1-alpha (Homo sapiens) (UniProt Q16665)
The assay is described as follows: LTEA_HepaRG_HIF1A: Life Technologies and Expression Analysis (LTEA) Assay for Hypoxia-inducible factor 1 (HIF1A) Trancription factor using HepaRG (AID 2283503). Summed up: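 HIF1A transcript level read by qRT-PCR (ACTB, GAPDH, POLR2A normalization) after 48 h chemical exposure of HepaRG cultures. Eight half-log concentrations, top 100 uM, 0.5% DMSO vehicle, duplicates; bidirectional curve fit against DMSO baseline.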

Read-out in assay [15]: Heat shock 70 kDa protein 1 (HSPA1A), gene 3303
Briefly: LTEA_HepaRG_HSPA1A: Life Technologies and Expression Analysis (LTEA) Assay for Heat shock 70 kDa protein 1 (HSPA1A) using HepaRG (AID 2283502). An outline of the steps:
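Cells were plated and cultured for 48 h, then switched to serum-free induction medium. Chemicals were added at eight half-log concentrations up to 100 uM for 48 h. RNA was then isolated and HSPA1A measured by qRT-PCR with bidirectional curve fitting against DMSO.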

Read-out in assay [16]: 3-Hydroxy-3-Methylglutaryl-CoA Synthase 2 (HMGCS2), HMGCS2 (gene 3158)
Briefly: LTEA_HepaRG_HMGCS2: Life Technologies and Expression Analysis (LTEA) Assay for 3-Hydroxy-3-Methylglutaryl-CoA Synthase 2 (HMGCS2) using HepaRG (AID 2283504). Summed up: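 This steatosis marker was read as HMGCS2 mRNA change in HepaRG cells treated 48 h with up to 100 uM chemical. Normalisation used housekeeping genes; activity in either direction was fitted relative to 0.5% DMSO vehicle.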

The structures appear in SMILES notation. Active and inactive are the calls of the source. The calls were made as follows: active = hit-call score of the fitted dose curve at least 0.9, where 1 is the maximum; inactive = score below 0.9.

Chain of Cytochrome P450 3A4 (Homo sapiens) (P08684 whole entry, looked up): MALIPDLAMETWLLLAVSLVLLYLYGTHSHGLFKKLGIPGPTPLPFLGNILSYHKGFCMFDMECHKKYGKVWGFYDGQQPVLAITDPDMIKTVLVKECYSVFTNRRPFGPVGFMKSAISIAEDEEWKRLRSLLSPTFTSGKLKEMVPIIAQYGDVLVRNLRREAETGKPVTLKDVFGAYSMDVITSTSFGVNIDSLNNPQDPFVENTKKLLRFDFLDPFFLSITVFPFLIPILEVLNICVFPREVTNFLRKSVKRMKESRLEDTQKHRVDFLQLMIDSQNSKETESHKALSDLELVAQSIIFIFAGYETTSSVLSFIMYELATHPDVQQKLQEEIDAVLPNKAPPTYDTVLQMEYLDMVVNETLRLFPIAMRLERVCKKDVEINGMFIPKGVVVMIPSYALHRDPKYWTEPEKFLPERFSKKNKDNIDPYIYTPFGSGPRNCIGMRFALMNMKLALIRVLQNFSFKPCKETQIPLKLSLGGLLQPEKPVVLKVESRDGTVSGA
Chain of Hypoxia-inducible factor 1-alpha (Homo sapiens) (Q16665 whole entry, looked up): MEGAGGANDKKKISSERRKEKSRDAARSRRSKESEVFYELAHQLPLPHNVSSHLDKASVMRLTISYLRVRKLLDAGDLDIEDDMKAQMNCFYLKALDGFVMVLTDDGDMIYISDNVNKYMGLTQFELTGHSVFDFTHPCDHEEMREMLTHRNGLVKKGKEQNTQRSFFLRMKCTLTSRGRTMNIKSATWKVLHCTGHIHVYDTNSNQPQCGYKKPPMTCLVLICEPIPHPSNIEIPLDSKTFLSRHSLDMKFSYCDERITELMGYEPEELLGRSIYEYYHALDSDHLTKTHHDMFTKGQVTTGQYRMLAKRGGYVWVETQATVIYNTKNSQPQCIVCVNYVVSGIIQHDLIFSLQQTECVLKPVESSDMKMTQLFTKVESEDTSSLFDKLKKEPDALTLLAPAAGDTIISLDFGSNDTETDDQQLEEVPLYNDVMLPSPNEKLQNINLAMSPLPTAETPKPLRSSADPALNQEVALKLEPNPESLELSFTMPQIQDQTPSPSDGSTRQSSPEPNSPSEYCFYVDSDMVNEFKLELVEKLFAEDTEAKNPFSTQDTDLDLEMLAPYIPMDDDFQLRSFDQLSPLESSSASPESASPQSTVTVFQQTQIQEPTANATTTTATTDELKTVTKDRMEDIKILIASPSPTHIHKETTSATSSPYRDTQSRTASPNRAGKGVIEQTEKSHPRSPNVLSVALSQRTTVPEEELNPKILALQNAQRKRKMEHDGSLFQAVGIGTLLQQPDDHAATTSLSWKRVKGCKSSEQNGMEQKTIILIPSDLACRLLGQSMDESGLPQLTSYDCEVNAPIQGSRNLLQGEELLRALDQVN

Regarding `CN(C)C(=S)SSC(=S)N(C)C`, the compound was classed as inactive (with CYP2E1 (gene 1571); with CYP4A11 (gene 1579); in [1]; in [2]; in assay [3]; in assay [4]). The call (in assay [5]; in the assay with CYP3A5 (gene 1577); in assay [6]; in assay [7]; in assay [8]; in assay [9]) was inactive. Further, the outcome in assay [10], in [11], in [12], in assay [13] and in assay [14] was inactive.
In the case of `Cc1c(F)c(F)c(COC(=O)C2C(/C=C(\Cl)C(F)(F)F)C2(C)C)c(F)c1F` (stereo not drawn), the half-maximal activity concentration (AC50) with CYP2E1 (gene 1571) was 72.3 µM (active); in assay [3], 50 µM (active); in assay [6], 63.1 µM (active). Further, the compound was classed as inactive (with CYP4A11 (gene 1579); in [1]; in assay [4]; in assay [5]; with CYP3A5 (gene 1577); in assay [7]). Also, the outcome in assay [10], in [11], in assay [13], in [15] and in [14] was inactive.
For the compound `Oc1ccccc1-c1ccccc1`, the compound was called inactive (in the assay with CYP2E1 (gene 1571); in the assay with CYP4A11 (gene 1579); in assay [1]; in [3]; in [4]; in assay [5]). Further, the call in assay [6], in assay [7], in assay [10], in assay [11], in assay [13] and in assay [15] was inactive. The result in assay [14] and in assay [16] was inactive.
As to `COC(=O)N(OC)c1ccccc1COc1ccn(-c2ccc(Cl)cc2)n1`, the half-maximal activity concentration (AC50) was 34.1 µM (active) with CYP2E1 (gene 1571); 78.5 µM (active) in assay [1]; 12.1 µM (active) in assay [3]; 87 µM (active) in the assay with CYP3A5 (gene 1577); 80.4 µM (active) in assay [6]; 15.8 µM (active) in assay [7]. The concentration at half-maximal activity (AC50) in assay [10] was 80.8 µM (active); in [11], 79.5 µM (active); in assay [13], 80.3 µM (active); in assay [14], 50 µM (active). For the same compound, the result (in the assay with CYP4A11 (gene 1579); in assay [4]; in assay [5]) was inactive.
In the case of `CCOc1cc(Oc2ccc(C(F)(F)F)cc2Cl)ccc1[N+](=O)[O-]`, the half-maximal activity concentration (AC50) is 24.8 µM (active) with CYP2E1 (gene 1571); 41.6 µM (active) in the assay with CYP4A11 (gene 1579); 12.2 µM (active) in assay [1]; 10.5 µM (active) in assay [3]; 30.4 µM (active) in assay [6]; 39.1 µM (active) in assay [7]. The results for the AC50 in [12] and in [16] were 50 µM (active) and 41.9 µM (active), respectively. Also, the compound was called inactive (in assay [4]; in [5]; in the assay with CYP3A5 (gene 1577); in [10]; in assay [11]; in assay [13]). For the same compound, the compound was called inactive in [15] and in assay [14].
As for `CNC(=O)ON=CC(C)(C)SC`, the outcome (in the assay with CYP2E1 (gene 1571); with CYP4A11 (gene 1579); in [1]; in assay [3]; in assay [4]; in assay [5]) was inactive. Also, the result (with CYP3A5 (gene 1577); in [6]; in assay [7]; in assay [9]; in [10]; in assay [11]) was inactive. Further, the compound was called inactive in assay [13] and in assay [14].
